Source: PubChem (The Scripps Research Institute Molecular Screening Center)
ssDAF-12 act: activates DAF-12 receptor from parasite S. stercoralis; HEK293 ssDAF-12/GRIP1 lit1-tk-luc reporter, luminescence; % of 3 µM dafachronic acid response; activation, % at 6.8 µM; 370,000 compounds, 1% hits;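 active = activation above the mean over all tested compounds plus 3 SD, cut at about 0.9% in these data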
hgDAF-12 ag: agonists of H. glycines DAF-12 nuclear receptor | HEK293 GAL4-hgDAF12 UAS-luciferase reporter, agonist luminescence; normalized to butyrate control | activation, % at 6.8 µM | 370,000 compounds, 1.8% hits | AID 687014;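 active = activation above a cutoff set at the mean of all screened compounds plus 3 SD, cut at about 10% in these data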
hcDAF12 agonist: H. contortus DAF-12 activation, primary screen | HEK293 hcDAF-12 lit1-tk-luc reporter, luminescence; 0% DMSO, 100% Δ7-dafachronic acid | activation, % at 6.8 µM | 370,000 compounds, 1.4% hits | AID 652067;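 active = activation above the mean of all tested compounds plus 3 SD, cut at about 5.5% in these data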
DAX1 inh-1: inhibitors of DAX1 repression of SF-1 activated StAR promoter. 370,000 compounds, 1.1% hits. inhibition, % at 6.8 µM. HEK293T StAR-luciferase reporter, SF-1/DAX-1 repression relief;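 active = inhibition above the mean over all tested compounds plus 3 SD, cut at about 3.6% in these data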;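 note: higher inhibition means more luminescence from relief of DAX-1 repression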
DAX1 inh-2: NR0B1 (DAX1) inhibition. HEK293 Gal4-DAX1 luciferase reporter, luminescence. inhibition, % at 6.75 µM. 340,000 compounds, 0.99% hits;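 active = inhibition above the mean over all tested compounds plus 3 SD, cut at about 4.2% in these data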;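 note: inhibition shows as a rise in luminescence from relieved DAX1 repression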
Target sequence (P51843 207-470 limits assumed): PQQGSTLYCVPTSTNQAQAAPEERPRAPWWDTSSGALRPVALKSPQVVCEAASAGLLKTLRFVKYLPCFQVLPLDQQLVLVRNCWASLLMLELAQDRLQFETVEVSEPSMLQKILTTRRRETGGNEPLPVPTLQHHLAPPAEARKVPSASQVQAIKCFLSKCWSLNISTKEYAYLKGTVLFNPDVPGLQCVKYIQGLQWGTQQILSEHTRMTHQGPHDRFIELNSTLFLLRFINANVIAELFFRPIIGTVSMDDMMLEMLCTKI
Hits are given with their value; . = inactive; / = not tested or not shown. Most compounds without a hit are left out; they make up all but 4.1% or so of the library.

SMILES | ssDAF-12 act | hgDAF-12 ag | hcDAF12 agonist | DAX1 inh-1 | DAX1 inh-2
CN1CCN(C(=O)CNc2ccc(C(F)(F)F)cc2[N+](=O)[O-])CC1 | . | . | 5.8 | . | .
FC(F)(F)c1cccc(N2CCN(C3=Nc4ccccc4Sc4ccccc43)CC2)c1 | . | . | . | . | /
Cc1ccc2c(c1)NC(=O)C(CC(=O)NCCCN1CCCCC1)O2 (stereo unspecified) | . | . | . | . | 4.5
CCc1ccc(C(O)c2ncc(-c3ccccc3F)[nH]2)cc1 (stereo unspecified) | . | . | . | 4.1 | /
Cc1ccc(C(CC(=O)N2CCCCC2)c2ccccc2)c(O)c1C (stereo unspecified) | 1.6 | . | . | . | .
O=C(c1cc2ccccc2[nH]1)N1O[C@@H]2C=C[C@H]1C2 | . | . | 6.2 | . | .
NNc1nc2c(-c3cccc(C(F)(F)F)c3)nnn2c2ccccc12 | . | . | 6.5 | . | .
O=C(N/N=C/c1ccc[nH]1)c1ccc2c(c1)OCO2 | . | 10.8 | . | . | .
O=C(NN=C1CCN(Cc2ccccc2)CC1)c1ccccc1 | . | 11 | . | . | .
CN(C)S(=O)(=O)c1ccc(NC(=O)c2ccccn2)cc1 | . | 13 | . | . | .
NC1=NC(=O)C(=Cc2ccccc2)S1 | . | . | . | . | .
Nc1nc(-c2ccc(Oc3ccccc3)cc2)cs1 | . | . | . | . | .
COCCCN1C(=O)C(CC(=O)NCCCN(C)C)CC(C(=O)N2CCCCCC2)=C1C (stereo unspecified) | . | . | . | . | /
O=C(NC(=S)NNC(=O)c1ccccc1F)c1cccnc1 | . | . | . | . | /
CCOc1ccc(NC(=O)CN2CCCN(c3ccc(OC)cc3)CC2)cc1 | . | . | . | . | /
Cc1ccc(F)c(S(=O)(=O)NC(=O)C2(C)CCN2C(=O)Cc2cc(F)ccc2F)c1 (stereo unspecified) | . | . | . | . | /
O=C(NC1CCCCCC1)c1ccc(CS(=O)(=O)Cc2ccccc2F)o1 | . | . | . | . | .
Cc1oc(-c2cccc(Cl)c2)nc1CN(C)C1CCOC1 (stereo unspecified) | . | . | . | . | .
N/C(=N\OC(=O)c1ccc(Cl)cc1Cl)c1ccccn1 | . | . | . | . | .
COc1ccc(CCn2nc(C)c([N+](=O)[O-])c2C)cc1 | . | . | . | 4.2 | .
Cc1sc2nc(CSC(C)C(=O)Nc3cc(S(C)(=O)=O)ccc3Cl)[nH]c(=O)c2c1C (stereo unspecified) | . | . | . | . | .
COc1ccc(-c2csc(N3CCOCC3)n2)cc1OC | . | 11 | . | . | .
Cc1ccc(C)c(S(=O)(=O)N2CCN(C(=O)Cn3[nH]c(=O)c4ccccc4c3=O)CC2)c1 | . | . | . | . | .
COC(=O)[C@]12C[C@H](CC(=O)NCc3cccs3)C(=O)N(Cc3cccc4ccccc34)C1=C[C@H](C(C)(C)C)O[C@@H]2C | . | . | . | . | /
CC(=O)N/C(N)=N/c1nc2cc(C)ccc2o1 | . | 11 | . | . | .
SMILES | ssDAF-12 act | hgDAF-12 ag | hcDAF12 agonist | DAX1 inh-1 | DAX1 inh-2
CN(C)S(=O)(=O)c1cccc(C(=O)NCCc2ccccc2)c1 | . | . | 6.0 | 3.8 | .
CCN(CC(=O)Nc1ccccc1-c1ccccc1)Cc1nc2ccccc2c(=O)[nH]1 | . | . | . | . | .
CCn1cc(CN2CCN(Cc3ccc(C)o3)C(CCO)C2)c2ccccc21 (stereo unspecified) | . | . | 5.6 | . | .
COc1ccc(NC(=O)CCNS(=O)(=O)c2cc(Br)ccc2Br)cc1S(N)(=O)=O | . | . | . | . | .
Cc1cc(C)n2nc(S(=O)(=O)N(C)Cc3ccccc3)nc2n1 | . | . | . | . | .
CC(C)(C)c1ccc(-c2nc3cc(N)ccc3o2)cc1 | . | . | . | . | .
COc1ccccc1/C=C/C=N/NC(=O)c1cccs1 | . | . | . | . | 7.2
COc1ccc(-c2cc3ccccc3oc2=O)cc1NC(=O)c1ccc(Br)o1 | . | . | . | . | .
COc1ccc(/C(N)=N/OC(=O)c2c(-c3ccccc3Cl)noc2C)cc1OC | . | . | . | . | .
O=C1/C(=C/c2ccc(O)c(O)c2)Oc2cc(O)ccc21 | . | . | . | . | .
CCOC(=O)CSC1=NC(=O)/C(=C\c2ccc(Cl)cc2)S1 | 1.3 | . | . | . | .
COc1cc(NS(=O)(=O)c2ccc(N/C=C\C(=O)c3ccc(F)cc3)cc2)nc(OC)n1 | . | . | 6.4 | . | .
COc1ccc(OCC(=O)Nc2c(C)ccc3nsnc23)cc1 | . | . | . | . | .
COc1cccc(C(=O)Nc2cccc3cccnc23)c1OC | / | / | / | / | 4.3
CCc1nc2c(OCc3ccc(OC)cc3)cccn2c1N(C)C(=O)C(C)C | . | . | . | . | /
Cn1cccc1-c1nc2ccc([N+](=O)[O-])cc2[nH]1 | . | 11.4 | . | . | .
Cc1ccc(O)c(/C=N/NC(=O)c2[nH]ncc2Br)c1 | . | . | 6.2 | . | .
CCOc1ccccc1C(=O)N[C@H](C(=O)Nc1nc2c(s1)CCCC2)C(C)C | 4.1 | . | . | . | .
CC(=O)N/C(N)=N/c1nc2cc([N+](=O)[O-])ccc2o1 | . | . | . | . | .
COc1ccc(CCNC(=O)C/C(C)=N/NC(=O)c2ccc(N)cc2)cc1OC | 0.9 | . | . | . | .
CCN(CC)c1ncnc2c1ncn2[C@H]1CN(Cc2ccc3c(c2)OCO3)C[C@@H](CO)O1 | . | . | . | . | /
O=C(/C=C/Nc1ccc(F)cc1F)c1ccc(Br)cc1 | . | . | . | . | /
O=C(Nc1ccccc1)c1cc(C2CCCN(C(=O)c3ccc4c(c3)CCO4)C2)on1 (stereo unspecified) | . | . | . | . | /
CC(=O)Nc1ccc(NC(=O)C2CCCN2C(=O)Nc2ccccc2[N+](=O)[O-])cc1 (stereo unspecified) | . | . | . | . | .
O=C(CCS(=O)(=O)c1cccs1)NC1CCCCCC1 | . | 12 | . | . | .
SMILES | ssDAF-12 act | hgDAF-12 ag | hcDAF12 agonist | DAX1 inh-1 | DAX1 inh-2
C=CCNC(=O)C12CCC(C)(C(=O)[C@H]1Br)C2(C)C (stereo partly specified) | . | . | . | . | 6.9
O=C(N/N=C/c1cccc(C(F)(F)F)c1)c1ccccc1O | . | . | . | . | .
O=C(CN1C(=O)NC2(CCCCCC2)C1=O)c1ccc2c(c1)OCCO2 | . | 11 | 6.4 | . | .
Nc1[nH]c(C(=O)c2ccccc2)c(-c2ccc(Cl)cc2Cl)c1C(=O)c1ccc(Br)cc1 | . | . | . | . | /
Cn1c(=O)c2[nH]c(SCC(=O)NCCc3ccc(F)cc3)nc2n(C)c1=O | . | . | . | . | /
CCOC(=O)/C(C#N)=C/C=C1/C=CC=CN1C | . | . | . | . | 5.7
